Data on 39 molecules can be found in the supplement of paper PMC7411054.

Where a name gives a salt, the structure may show the parent alone.

One assay concerns WPMY1-TP53BP1-CLTA. The assay is described as follows: lowest phenotypically active concentration; higher = less potent. Conditions: treatment time: 24 h. In a few lines:
(§1)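 Two criteria together defined phenotypic activity: deviation and reproducibility. Deviation meant ≥3 of 4 wells beyond the 95th percentile of Euclidean distances in solvent control wells, and reproducibility meant a median replicate Pearson correlation above the 95th percentile of non-replicates. Wells had been treated for 24 h at 0.3, 1, 3 or 9 µM in fifteen gene-edited A549, HepG2 and WPMY1 reporter lines before live imaging.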
As to `O=C(CCCCCCC(=O)Nc1ccc([C@H]2O[C@@H](CSc3nc(-c4ccccc4)c(-c4ccccc4)o3)C[C@@H](c3ccc(CO)cc3)O2)cc1)NO` [Tubacin], the “lowest phenotypically active concentration” value amounted to 9 µM.
Consider `COc1cc(OC)c2c(=O)[nH]c(-c3cc(C)c(OCCO)c(C)c3)nc2c1` [apabetalone], for which the “lowest phenotypically active concentration” value stood at 9 µM.
On the same count and under the same terms, with `Cc1ccc(NC(=O)c2cccc(C(C)(C)C#N)c2)cc1Nc1ccc2ncn(C)c(=O)c2c1` the figure was 9 µM.
Same read-out and setting: with `COc1cc2c(cc1OC)-c1c/c(=N/c3c(C)cc(C)cc3C)n(C)c(=O)n1CC2` [Trequinsin hydrochloride] the figure was 9 µM; with `Nc1ncnc2c1c(-c1ccc(Oc3ccccc3)cc1)nn2C1CCCC1`, 3 µM; with `O=C(/C=C/c1ccc2ccccc2n1)c1ccncc1`, 9 µM.
The same measure, in the same setting: next, `CNC(=O)c1cc(Oc2ccc(NC(=O)Nc3ccc(Cl)c(C(F)(F)F)c3)c(F)c2)ccn1` [regorafenib]: 9 µM; `CCC(C)(C)C(=O)O[C@H]1C[C@@H](C)C=C2C=C[C@H](C)[C@H](CC[C@@H]3C[C@@H](O)CC(=O)O3)[C@H]21` [Simvastatin]: 3 µM.
`Nc1cc(N)c(N)cc1N` [FAK Inhibitor 14]: the “lowest phenotypically active concentration” value worked out at 9 µM.
On the same count and under the same terms, with `Cc1ccc(S(=O)(=O)c2ccc([N+](=O)[O-])o2)cc1` the figure was 3 µM.
Same read-out and setting: with `O=c1cc(-c2ccccc2)oc2cc(O)cc(O)c12` [Chrysin] the figure was 9 µM; with `CCN1/C(=C/C(C)=O)Sc2ccc(O)cc21`, 9 µM.
The same measure, in the same setting: with `O=S(=O)(c1cccc2cnccc12)N1CCNCC1` the figure was 9 µM; with `CC(C)c1c(C(=O)Nc2ccccc2)c(-c2ccccc2)c(-c2ccc(F)cc2)n1CC[C@@H](O)C[C@@H](O)CC(=O)O` [atorvastatin], 9 µM.

For another assay, the system named is WPMY1-TUBA1B-RELA. Described as above. Conditions: treatment time: 24 h. The method, boiled down:
as §1
As for `O=C(CCCCCCC(=O)Nc1ccc([C@H]2O[C@@H](CSc3nc(-c4ccccc4)c(-c4ccccc4)o3)C[C@@H](c3ccc(CO)cc3)O2)cc1)NO` [Tubacin], the “lowest phenotypically active concentration” value was 9 µM.
The same measure, in the same setting: next, `CC1CNCCN1S(=O)(=O)c1cccc2cnccc12` (stereo not given) [H-7 dihydrochloride]: 9 µM; `COc1cc(OC)c2c(=O)[nH]c(-c3cc(C)c(OCCO)c(C)c3)nc2c1` [apabetalone]: 9 µM.
Same read-out and setting: with `N#Cc1ccc2ncnc(NCCc3ccccc3)c2c1` [Senexin A] the figure was 3 µM.
Still for that read-out and setting: next, `CC(C)(C)c1ccc(C(O)CCCN2CCC(C(O)(c3ccccc3)c3ccccc3)CC2)cc1` (stereo not given) [terfenadine]: 3 µM; `CCc1nc(-c2cccc(C)c2)c(-c2ccnc(NC(=O)c3ccccc3)c2)s1`: 9 µM.
Turning to `O=C1c2c(O)cccc2Cc2cccc(O)c21` [anthralin], the “lowest phenotypically active concentration” value turned out to be 9 µM.
Still for that read-out and setting: next, `COc1cc2c(cc1OC)-c1c/c(=N/c3c(C)cc(C)cc3C)n(C)c(=O)n1CC2` [Trequinsin hydrochloride]: 9 µM; `O=C(Nc1ccncc1)c1cc([N+](=O)[O-])ccc1Cl`: 9 µM; `O=C(/C=C/c1ccc2ccccc2n1)c1ccncc1`: 9 µM.
In the case of `CCC(C)(C)C(=O)O[C@H]1C[C@@H](C)C=C2C=C[C@H](C)[C@H](CC[C@@H]3C[C@@H](O)CC(=O)O3)[C@H]21` [Simvastatin], the “lowest phenotypically active concentration” value amounted to 3 µM.
For `Nc1cc(N)c(N)cc1N` [FAK Inhibitor 14], the “lowest phenotypically active concentration” value was 1 µM.
In the case of `Cc1ccc(S(=O)(=O)c2ccc([N+](=O)[O-])o2)cc1`, the “lowest phenotypically active concentration” value came out at 9 µM.
Take `CC[C@H](CO)Nc1nc(Nc2cccc(-c3ccccn3)c2)c2ncn(C(C)C)c2n1` [(R)-DRF053 dihydrochloride]: the “lowest phenotypically active concentration” value stood at 9 µM.
Consider `COc1ccc(CCc2nc3cc(-c4c(C)noc4C)ccc3n2C[C@H](C)N2CCOCC2)cc1Cl`, for which the “lowest phenotypically active concentration” value turned out to be 9 µM.
Still for that read-out and setting: with `O=S(=O)(c1cccc2cnccc12)N1CCNCC1` the figure was 3 µM.
For the molecule `CC(C)c1c(C(=O)Nc2ccccc2)c(-c2ccccc2)c(-c2ccc(F)cc2)n1CC[C@@H](O)C[C@@H](O)CC(=O)O` [atorvastatin], the “lowest phenotypically active concentration” value was determined as 3 µM.

The test system of another assay is A549-ACTB-RAB5A. The experiment in a line: phenotypically active (imaging signature differs from DMSO and reproducible) at any of 0.3-9 uM (binary (1 = active, 0 = inactive)); higher = active. Conditions: treatment time: 24 h. The method, boiled down: as §1
With `O=C(CCCCCCC(=O)Nc1ccc([C@H]2O[C@@H](CSc3nc(-c4ccccc4)c(-c4ccccc4)o3)C[C@@H](c3ccc(CO)cc3)O2)cc1)NO` [Tubacin], the phenotypically active was 1 (active).
On the same count and under the same terms, with `CC1CNCCN1S(=O)(=O)c1cccc2cnccc12` (stereo not given) [H-7 dihydrochloride] the figure was 1 (active).
The same measure, in the same setting: with `COc1cc(OC)c2c(=O)[nH]c(-c3cc(C)c(OCCO)c(C)c3)nc2c1` [apabetalone] the figure was 1 (active); with `CC1(CN2CCC(n3c(=O)[nH]c4ccccc43)CC2)OCc2ccccc2-n2cccc21` (stereo not given), 1 (active); with `N#Cc1ccc2ncnc(NCCc3ccccc3)c2c1` [Senexin A], 1 (active).
Same read-out and setting: next, `Nc1ccc(N=Nc2ccccc2)c(N)n1` [phenazopyridine]: 1 (active); `O=C(CCCCCCC(=O)NO)NO`: 1 (active); `CC(C)(C)c1ccc(C(O)CCCN2CCC(C(O)(c3ccccc3)c3ccccc3)CC2)cc1` (stereo not given) [terfenadine]: 1 (active).
Consider `COc1ccccc1C(=O)Nc1cc2c(cc1N1CCCC1)n(C)c(=O)n2C`, for which the phenotypically active is 1 (active).
Still for that read-out and setting: with `CCC(=O)N1CCOc2c(cc(-c3ccc(OC)c(OC)c3)cc2OC[C@H]2CCCN(C)C2)C1` the figure was 1 (active); with `CCc1nc(-c2cccc(C)c2)c(-c2ccnc(NC(=O)c3ccccc3)c2)s1`, 1 (active).
The same measure, in the same setting: next, `Cc1ccc(S(=O)(=O)n2c(N)nc3ccccc32)cc1`: 1 (active).
The same measure, in the same setting: next, `Cc1ccc(NC(=O)c2cccc(C(C)(C)C#N)c2)cc1Nc1ccc2ncn(C)c(=O)c2c1`: 1 (active); `Cn1cc(-c2cnc3ccc4ccc(CS(=O)(=O)NCc5ccccn5)cc4c(=O)c3c2)cn1`: 1 (active); `O=C1c2c(O)cccc2Cc2cccc(O)c21` [anthralin]: 1 (active).
Turning to `COc1cc2c(cc1OC)-c1c/c(=N/c3c(C)cc(C)cc3C)n(C)c(=O)n1CC2` [Trequinsin hydrochloride], the phenotypically active was 1 (active).
Turning to `O=C(Nc1ccncc1)c1cc([N+](=O)[O-])ccc1Cl`, the phenotypically active is 1 (active).
The same measure, in the same setting: with `Nc1ncnc2c1c(-c1ccc(Oc3ccccc3)cc1)nn2C1CCCC1` the figure was 1 (active); with `O=C(Nc1ccc(CN2CCOCC2)cc1)c1ccc(-c2cccc(Cl)c2)o1`, 1 (active); with `O=C(/C=C/c1ccc2ccccc2n1)c1ccncc1`, 1 (active).
The same measure, in the same setting: with `CNCC[C@H](Oc1cccc2ccccc12)c1cccs1` [duloxetine] the figure was 1 (active); with `CNC(=O)c1cc(Oc2ccc(NC(=O)Nc3ccc(Cl)c(C(F)(F)F)c3)c(F)c2)ccn1` [regorafenib], 1 (active).
On the same count and under the same terms, next, `NC(=O)[C@@H](CCC(F)(F)F)N(Cc1ccc(-c2ncon2)cc1F)S(=O)(=O)c1ccc(Cl)cc1` [avagacestat]: 1 (active); `CCC(C)(C)C(=O)O[C@H]1C[C@@H](C)C=C2C=C[C@H](C)[C@H](CC[C@@H]3C[C@@H](O)CC(=O)O3)[C@H]21` [Simvastatin]: 1 (active); `Nc1cc(N)c(N)cc1N` [FAK Inhibitor 14]: 1 (active).
In the case of `Cc1ccc(S(=O)(=O)c2ccc([N+](=O)[O-])o2)cc1`, the phenotypically active is 1 (active).
Turning to `Fc1ccccc1Nc1nc2nonc2nc1Nc1ccccc1F`, the phenotypically active is 1 (active).
Still for that read-out and setting: with `Cc1ccc(O)c([C@H](CCN(C(C)C)C(C)C)c2ccccc2)c1` [Tolterodine L-tartrate] the figure was 1 (active); with `O=c1cc(-c2ccccc2)oc2cc(O)cc(O)c12` [Chrysin], 1 (active); with `COc1cc2nccc(Oc3ccc(NC(=O)C4(C(=O)Nc5ccc(F)cc5)CC4)cc3)c2cc1OC`, 1 (active).
Still for that read-out and setting: next, `CC(C)c1nc(CN(C)C(=O)N[C@H](C(=O)N[C@@H](Cc2ccccc2)C[C@H](O)[C@H](Cc2ccccc2)NC(=O)OCc2cncs2)C(C)C)cs1` [ritonavir]: 1 (active); `CC[C@H](CO)Nc1nc(Nc2cccc(-c3ccccn3)c2)c2ncn(C(C)C)c2n1` [(R)-DRF053 dihydrochloride]: 1 (active); `CN1c2ccc([N+](=O)[O-])cc2N=C(c2ccc(C(=O)O)cc2)c2cc3c(cc21)C(C)(C)CCC3(C)C`: 1 (active).
Still for that read-out and setting: next, `COc1ccc(CCc2nc3cc(-c4c(C)noc4C)ccc3n2C[C@H](C)N2CCOCC2)cc1Cl`: 1 (active).
With `CCOC(=O)c1c2c3c(cccc3[nH]c1=O)C(=O)c1ccccc1-2`, the phenotypically active is 1 (active).
Turning to `CCN1/C(=C/C(C)=O)Sc2ccc(O)cc21`, the phenotypically active was 1 (active).
On the same count and under the same terms, with `CC(C)(C)n1nc(-c2ccc(Cl)cc2)c2c(N)ncnc21` the figure was 1 (active).
The same measure, in the same setting: with `O=S(=O)(c1cccc2cnccc12)N1CCNCC1` the figure was 1 (active); with `CC(C)c1c(C(=O)Nc2ccccc2)c(-c2ccccc2)c(-c2ccc(F)cc2)n1CC[C@@H](O)C[C@@H](O)CC(=O)O` [atorvastatin], 1 (active).
